Screens: PubChem, National Center for Advancing Translational Sciences (NCATS)
Shiga inhibitor: A qHTS for Small Molecule Inhibitors of Shiga Toxin; Vero cells, Shiga toxin protein synthesis inhibition reporter; inhibition, % at 38.7 µM; hit rate 9.2% among 290,000; in the data active = inhibition mostly above about 28%, no sharp cut-off; inactive = mostly below about 43%; note: 0% is about no effect
Marburg entry inh: qHTS for inhibitors of binding or entry into cells for Marburg Virus; Marburg virus pseudotyped entry inhibition, cell reporter; Potency, µM (top dose mostly 37.8 µM), without a hit: top-dose activity change, negative = inhibition, usual class: inhibitors; hit rate 1.8% among 300,000; calls by dose curve; tested in HEK293 cells; note: potency is the fitted concentration of half-maximal effect; % is set by controls: 0 for no effect and ±100 for the full control effect
AMA1 RON2 block: qHTS for Inhibitors of AMA1-RON; Towards Development of Antimalarial Drug Lead: Primary Screen | Plasmodium falciparum AMA1 (3D7) - RON2 peptide interaction | AlphaScreen AMA1-biotinylated RON2 peptide binding | Potency, µM (doses to about 58.2 µM), for inactives: top-dose activity change, negative = inhibition, actives largely listed as inhibitors | hit rate 0.2% among 360,000 | AID 720542, 2013; active = well fitted inhibition curve with a large enough effect; inconclusive = small, poorly fitted or top-dose-only effect; inactive = no such curve, though single readings can be large or run the other way;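 note: potency is the fitted concentration of half-maximal effect; 0% = vehicle wells and -100% = peptide control; nearly all actives have a fitted effect of over 45% in size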
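AMA1 (3D7) with his tag at 25 nM final met compounds first, then biotinylated RON2 peptide at 25 nM; detection used donor plus acceptor beads, 10 µg/mL apiece, read by AlphaScreen after 30 min at room temperature.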
LASV entry inh: qHTS for Inhibitors of binding or entry into cells for Lassa Virus. Lassa virus pseudotype entry inhibition, cell reporter. hit rate 1.2% among 300,000. AID 540256, 2011. Potency, µM (series often up to 37.9 µM), for the others: at the highest dose activity change, negative = inhibition, usual class: inhibitors; calls by dose curve; tested in HEK293 cells; note: potency is the fitted concentration of half-maximal effect; % is set by controls: 0 for no effect and ±100 for the full control effect; nearly all actives have a fitted effect of over 50% in size
CHX counter: Cycloheximide Counterscreen for Small Molecule Inhibitors of Shiga Toxin; cell reporter, cycloheximide protein synthesis inhibition counterscreen; max response, %; hit rate 12% among 300,000; AID 2314, 2010; in the data active = max response mostly above about 13%, no sharp cut-off; inactive = mostly below about 14%; note: read at 38.3 µM for the half of the compounds with a filed dose; 0% is about no effect
Starred values were filed as active, the others as inactive; i = inactive; u = inconclusive; x = no result given; [ ] = another dose, or the depositor's remark. The sample as a whole holds a higher share of hits than the screen did.

SMILES	Shiga inhibitor	Marburg entry inh	AMA1 RON2 block	LASV entry inh	CHX counter
O=C(COC(=O)c1cccc(N2C(=O)C3CC=CCC3C2=O)c1)c1ccccc1 (stereo not given)	55.2*	u	-3.8%	-17.9%	26.9*
CCc1c(C)sc(NC(=O)c2cccs2)c1C#N	77.0*	-7.2%	9.9%	3.9%	53.3*
CC1CCCCN1C(=O)CSc1nnc(-c2cccnc2)o1 (stereo not given)	15.1	u	6.2%	6.3%[46.1 µM]	-1.7
C[C@H]1CN([C@@H](C)CO)C(=O)c2cc(NC(=O)NC3CCCCC3)ccc2O[C@H]1CN(C)C(=O)Nc1ccc(C(F)(F)F)cc1	x	x	0.0%	x	x
Cc1occc1C(=O)N/N=C/c1c(O)ccc2ccccc12	89.6*	3.55µM*	75.0%	u	35.5*
COc1cc(-c2cc(C(=O)Nc3ccc(S(=O)(=O)NCc4ccco4)cc3)c3ccccc3n2)cc(OC)c1OC	9.7	u	3.2%	u	3.5
CCCCOc1ncnc2c1[nH]c1ccccc12	37.2*	u	-16.9%	-10.8%	21.6*
COCCNC(=O)C(=O)Nc1ccc(Cl)cc1C	54.1*	12.7%[14.2 µM]	-23.2%	-7.5%	31.7*
COc1ccccc1CCc1nnc(CCC(=O)N(C)Cc2ccncc2C)o1	8.0	x	-4.5%	x	-0.8
Cc1ccc(-c2nnc(SCC(=O)N3CCCC3)o2)cc1C	71.6*	u	4.9%	u	36.2*
COc1ccc2nc(NC(=O)C3CCN(S(=O)(=O)c4cccc5nsnc45)CC3)sc2c1	-3.1	u	-0.6%	4.61µM*	-2.2
CN(C)/C=C(\C#N)c1nc2ccccc2[nH]1	26.0	23.5%	12.0%	14.4%	13.3
O=C(NC1=NCCS1)c1ccc(Cl)c(Cl)c1	67.9*	u	97.5%	u	47.5*
CCN1C(=O)N2C[C@H]3CON(C)[C@H]3C[C@H]2c2ccccc21	x	x	11.0%	x	x
Brc1ccc(N=NNc2ccccc2)cc1	92.3*	u	-4.3%	14.4%[46.1 µM]	35.2*
CN(C)c1cccc(C(=O)OCC(=O)Nc2ccccc2-c2ccccc2)c1	6.4	-23.0%	-27.7%	1.1%	-3.4
Cc1cccc(/C=N\Nc2cn[nH]c(=O)c2Cl)c1	35.9*	-22.4%	17.0%	34.9%[14.3 µM]	16.4*
NC(=O)c1ccccc1NC(=O)CCn1c(=S)oc2ccccc21	-6.1	-1.8%[46.1 µM]	-3.5%	-17.2%[46.1 µM]	-5.7
O=C(N/N=C/c1cn(-c2ccccc2)nc1-c1cc2ccccc2o1)c1ccccc1Br	99.8*	10µM*	-15.4%	u	66.0*
CCCc1ccc(-c2ccc(/C=C/C(=O)O)cc2)nc1	60.7*	0.231µM*	14.7%	0.461µM*	33.0
CC(C)C(=O)Nc1cccc(NC(=S)NC(=O)c2ccc3c(c2)OCO3)c1	-19.7	18.7%	-5.5%	u	-2.7
Cc1ccn2cc(-c3cccc(NC(=O)c4cccs4)c3)nc2c1	36.3	u	-16.5%	-13.2%	22.2*
CCOC(=O)C1=c2/c(=C/c3ccncc3)c(N)c(C(=O)OC)n2C(=O)C(c2ccncc2)S1 (stereo not given)	-2.5	u	1.7%	-1.5%	-2.2
CC(C)(C)NC(=O)CSc1nc(-c2ccc(F)cc2)cs1	83.0*	u	-15.6%	u	31.8*
O=C(NCc1ccccc1)c1cccc(COc2ccc3c(c2)CCC3)c1	119.5*	u	19.7%	u	103.9*
SMILES	Shiga inhibitor	Marburg entry inh	AMA1 RON2 block	LASV entry inh	CHX counter
Cn1cccc1C1Nc2ccccc2NC2=C1C(=O)CC(C)(C)C2 (stereo not given)	63.6	-0.4%	86.1%	u	31.4*
O=[N+]([O-])c1ccccc1N=Nc1ccc(O)cc1O	x	5.4%	-19.1%	-7.5%	x
c1csc(-c2ccc(N3CCOCC3)nn2)c1	26.9	x	19.0%	x	25.5*
O=C(NC(=S)Nc1ccc2c(c1)OCCO2)c1ccc(F)cc1Cl	33.8*	-30.8%	86.3%	-2.1%	28.3*
Cc1cccc(NC(=O)CNC(=O)c2ccc3c(c2)OCO3)n1	x	-10.2%	0.0%	9.7%	x
O=C(O)c1cc(NN=Nc2ccc(Br)cc2)cc([N+](=O)[O-])c1	6.3	x	-4.9%	x	6.3
CCN(c1ccc(C)cc1C)S(=O)(=O)c1nnc(NC(=O)CC(C)C)s1	x	x	x	14.0%[46.1 µM]	x
CCCOc1ccc(-c2nnn(CC(=O)N3CCCCC3)n2)cc1	28.1	x	7.1%	x	13.3
CC1=C(C(=O)OC2CCCCCCC2)C(c2cccc(O)c2)NC(=O)N1 (stereo not given)	-5.3	u	-2.8%	1.83µM*	-2.8
CCN(CCn1cccn1)C(=O)c1cc(COc2c(F)cccc2F)on1	11.1	u	1.6%	-19.1%[46.1 µM]	1.1
Cc1[nH]c(C(=O)N/N=C/c2ccc(C(=O)O)cc2)c(C)c1C(=O)N/N=C/c1ccc(C(=O)O)cc1	-13.3	u	-10.7%[2.32 µM]	12.3%	-2.6
CCc1ccccc1NC(=O)Cn1nc(-c2cc(C)ccc2C)c2c(c1=O)CCCC2	x	u	x	-4.8%[46.1 µM]	x
Cc1csc(-c2cccnc2)n1	11.8	0.0%	10.6%	u	-2.4
CCOc1ccc(NC(=O)NC23CC4CC(CC(C4)C2)C3)cc1	34.2	u	u	11.2µM*	14.9*
CCOC(=O)C1CCN(CC(=O)Nc2c(C(=O)OC)[nH]c3ccccc23)CC1	-2.3	x	x	x	-3.4
CCOc1nc(NC(=O)NS(=O)(=O)Oc2cccc(Cl)c2)nc(-c2ccccc2)n1	-17.4	u	-0.1%[11.6 µM]	28.0%	16.8*
O=C(NC1CCCC1)C1CCCN1C(=O)Oc1ccccc1 (stereo not given)	17.2	x	-0.9%	x	8.7
O=C(Cc1ccccc1)Nc1ccc(CN2CCOCC2)cc1	80.8*	8.1%	-1.6%	15.1%	30.5*
COc1ccc2[nH]c(C(=O)Nc3ccc4c(c3)OCO4)cc2c1	99.5*	x	25.6%	x	53.2*
CCCCC1=C(C(=O)OCC)C(C(=O)OCC)Oc2ccccc21 (stereo not given)	i	x	14.2%	x	7.0
CCN(Cc1ccccc1)C(=O)Cn1c(=O)n(-c2ccccc2)c(=O)c2c1c1cc(C)ccc1n2C	x	x	x	6.0%[46.1 µM]	x
CCNc1ccc2noc3c2c1C(=O)c1ccccc1-3	21.2	-3.7%	u	-11.1%	16.6
COc1ccc(CNC(=O)[C@H](Cc2c[nH]c3ccccc23)NC(=O)[C@@H]2Cc3ccccc3CN2)cc1	-2.9	x	26.8%	x	-4.3
COc1ccc(C(=O)Nn2cnc3ccccc3c2=O)c(OC)c1	39.0*	0.9%	-5.0%	x	25.6*
Cc1cc(C)n(-c2ccc(NC(=O)C3CCN(Cc4ccc(C)o4)CC3)cc2)n1	-3.1	x	3.0%	x	1.1
COC(=O)c1ccc2nc(NC(=O)C3CC3)sc2c1	155.2*	-23.2%[46.1 µM]	-4.7%	-9.5%	49.1*
Cc1cc(-c2nc3ncccc3o2)ccc1N	84.6*	-9.8%[46.1 µM]	-15.6%	10.8%	44.5*
CC(=C/c1ccc(C(C)C)cc1)/C=N/NC(=O)c1ccncc1	84.1*	1.5%	49.6%	u	35.5*
Cc1cccc(NC(=S)/N=C(\N)Nc2nc(C)c3ccccc3n2)c1	49.9	u	65.1%	u	29.8*
COc1ccccc1OC(=O)c1ccc(SC)cc1OC	15.0	u	58.7%	10µM*	13.9*
